The structures appear in SMILES notation. About 83,000 compounds went through this panel and 20% of them were active in at least one assay; those are over-represented in the sample as a whole.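 Interpretation: 100, growth as untreated; towards 0, rising growth inhibition; 0, no net growth; 0 to -100, cell death. Compounds scoring below 10 were considered active.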 Activity calls are given as the source filed them.

The subject of the assay is SR leukemia. The assay can be described thus: NCI-60 one-dose screen, 48 h (100 = growth as untreated, 0 = no growth, -100 = all killed). The following applies: 10 µM unless noted.
For `CCN1C(=O)N(CC)C2C1NN=c1s/c(=C\c3cc4ccccc4[nH]3)c(=O)n12` (centres undefined), the growth is 22.8% (inactive).
In the case of `CCN(CC)CCCNCc1cc(-c2ccccc2)nc2cc(Cl)ccc12` it was 13.6% (inactive).
In the case of `CC[C@H](CC[C@@H](C)[C@H]1CC[C@H]2[C@@H]3CC[C@@H]4CC(=O)/C(=C\c5ccncc5)C[C@]4(C)[C@H]3CC[C@]12C)C(C)C` it was 87.5% (inactive).
Next, `CCN(CC)c1ccc(/C=N\NC(=O)c2cccc(Nc3ccnc(C(F)(F)F)c3)c2)c(O)c1`: 131% (inactive); `Cc1cscc(C)c1=S`: 72.9% (inactive).
As for `COC(=O)/C=C1/SC(=Nc2cccc(Cl)c2)N(CCc2c[nH]c3ccc(O)cc23)C1=O`, the growth is -8.45% (active).
Take `O=C(CCCCCCCCC(=O)N/N=C\c1cc(Cl)ccc1O)N/N=C\c1cc(Cl)ccc1O`: the growth was 14.1% (inactive).
In the case of `COc1ccc(/C=C/C(=O)c2cc3c(N)c(C(=O)Nc4ccc(OC)cc4)sc3nc2C)cc1` it was 11.8% (inactive); in that of `CCCCCCOC(=O)CC1=C(C)/C(=C/c2[nH]c(-c3ccc[nH]3)cc2OC)N=C1C`, -44.5% (active); in that of `Cc1ccc(O)c(NC(=O)c2ccc(CNc3ccnc(C(F)(F)F)c3)cc2)c1`, 36.4% (inactive).
In the case of `O=C1/C(=C/c2ccc(Br)cc2)COc2ccc(O)c(O)c21` it was 6.26% (active); in that of `O=C(/C=C/C12c3ccccc3C(c3ccccc31)C1C(=O)NC(=O)C12)c1ccc(F)cc1` (centres undefined), 0.421% (active); in that of `Cc1ccc(C)c2c1C(O)(C#Cc1ccccc1)c1ccccc1C2(O)C#Cc1ccccc1` (centres undefined), 123% (inactive).
In the case of `C(/C=C/c1ccccc1)=Nc1ccc(CCc2ccc(N=C/C=C/c3ccccc3)cc2)cc1` it was 47.3% (inactive).
Turning to `O=C(Cn1nnc2ccccc21)Nc1ccc(-c2nc3ccccc3s2)cc1`, the growth is 40.2% (inactive).
In the case of `CCCCCCCC/C=C\CCCCCCCCOc1ccc(CC(=O)NCC[N+](C)(C)C)cc1` it was 62.4% (inactive); in that of `COc1cc(/C=C2\CN(S(=O)(=O)c3ccc(C)cc3)C/C(=C\c3cc(CN4CCCCC4)c(O)c(OC)c3)C2=O)cc(CN2CCCCC2)c1O`, -14.6% (active).
In the case of `Cc1ncc(C(=O)Nc2ccc(CN3CCN(C)CC3)c(C(F)(F)F)c2)cc1C#Cc1cnc(N)c2ccncc12` it was -41% (active); in that of `COc1cc(C2=NN(C(C)=O)C(c3ccc(N(C)C)cc3)C2)cc(OC)c1OC` (centres undefined), 83.9% (inactive).
For `COC1=CC(c2ccc[nH]2)=N/C1=C\c1[nH]c(C)c(CC(=O)OCc2ccccc2)c1C`, the growth is -25.5% (active).
In the case of `CCOC(=O)CSc1nc2sc3c(c2c(=O)n1-c1ccc([N+](=O)[O-])cc1)CCCCC3` it was 76.7% (inactive); in that of `CN(C)c1ccc(C(=NO)c2ccc(N(C)C)cc2)cc1`, 12.7% (inactive).
In the case of `Cc1ccc(C(=O)c2ccc(CC(=O)N/N=C/c3ccc(O)cc3O)n2C)cc1` it was 17.3% (inactive).
In the case of `N#C/C(=C\c1ccc(Br)cc1)c1cc2ccccc2[nH]1` it was 81.2% (inactive); in that of `COc1ccc(-c2cn(-c3ccc(Cl)cc3)c(SCC(=O)c3ccc([N+](=O)[O-])cc3)n2)cc1`, 90.1% (inactive).
Regarding `COc1ccc(Cc2nnc(Nc3nc4ccccc4s3)s2)cc1`, the growth was 60.6% (inactive).
In the case of `CCOC(=O)c1ccc2c(c1)c1c(C)c3ccncc3c(C)c1n2C` it was 26.8% (inactive); in that of `Cc1nc2sc(C(=O)Nc3cccc(Cl)c3)c(N)c2cc1C(O)c1ccccc1` (centres undefined), 8.06% (active).
In the case of `COc1ccc(C2CC(c3ccc(Nc4nc(Nc5ccc(F)cc5)nc(Nc5ccc(F)cc5)n4)cc3)=NN2C(C)=O)cc1` (centres undefined) it was 16.4% (inactive); in that of `N#Cc1c(NC(=O)c2cccs2)[n+]([O-])c2ccc(Cl)cc2[n+]1[O-]`, 109% (inactive); in that of `CC(C)(C)c1cc(C=Nc2cccc(C(F)(F)F)c2)c(O)c(C(C)(C)C)c1`, 77.7% (inactive).
Next, `N=c1sc(Cc2cc(Cl)ccc2Cl)cn1CC(=O)c1ccccc1`: 27.4% (inactive); `COc1ccc(Nc2ncc(C(N)=O)c(NCCCNC(=O)C3CCC3)n2)cc1`: 65.1% (inactive); `Cc1nn(-c2ccccc2)c(/N=C/N(C)C)c1/C=C/C(=O)c1ccc(Cl)cc1`: 23.4% (inactive).
Regarding `COc1ccc2cc(-c3ccc(-c4ccc(C(=N)N)s4)s3)ccc2c1`, the growth is -14.5% (active).
In the case of `O=C1c2cccnc2C(=O)c2c1c(C(=O)OCCCN1CCCCC1)c1ccccn21` it was -15.8% (active).
In the case of `O[C@@H](c1cc(C(F)(F)F)nc2c(C(F)(F)F)cccc12)[C@H]1CCCCN1` it was 8.64% (active); in that of `Cc1[nH]c(/C=C/C(=O)c2ccc(C(F)(F)F)c(F)c2)c(C)c1C(=O)NCC(C)C`, 85.6% (inactive).
Next, `CCCCCCCCn1ccc2cc(NC(=O)Cn3cc(CN4CCCCCC4)nn3)ccc21`: -13.1% (active).
